{
  "source": "PubChem BioAssay",
  "note": "Inconclusive results are not listed. The source made the active and inactive calls. Unless noted, no cut-off is given here; in the data, nearly all actives have AC50 up to about 26 µM.",
  "data": [
    {"experiment": "growth inhibition of DIPG glioma cells, dose response, cell-based, SU-DIPG-XIII, MIPE5.0, CellTiter-Glo, qHTS (AID 1347064; cut-off not given, nearly all actives have AC50 up to about 23 µM)", "settings": "SU-DIPG-XIII viability, CellTiter-Glo ATP luminescence", "values": [
      {"smiles": "O=C(O)c1cc(O)c2c(c1)C(=O)c1cccc(O)c1C2=O", "outcome": "inactive"},
      {"smiles": "CC(C)(C)OC(=O)N[C@H]1CCCCC/C=C\\[C@@H]2C[C@@]2(C(=O)NS(=O)(=O)C2CC2)NC(=O)[C@@H]2C[C@@H](OC(=O)N3Cc4cccc(F)c4C3)CN2C1=O", "outcome": "inactive"},
      {"smiles": "C=C1C[C@@]2(O)O[C@@]3(C[C@H]2C(C)C)[C@@H](C)CC[C@@H]13", "outcome": "inactive"},
      {"smiles": "Cc1nc2c([nH]1)CCN(C(=O)c1ccc(NC(=O)c3ccccc3-c3ccccc3)cc1)c1ccccc1-2", "outcome": "inactive"}
    ]},
    {"experiment": "viability loss in pontine glioma line – cell-based, SU-DIPG-XXV, MIPE5.0, CellTiter-Glo, qHTS, dose response (AID 1347065);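 note: cells exposed to compound for 48 hours before ATP readout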", "settings": "CellTiter-Glo ATP luminescence", "values": [
      {"smiles": "C/C(=C\\C(=O)Nc1ccccc1C(=O)O)c1ccc2ccccc2c1", "outcome": "inactive"},
      {"smiles": "CC1COC2(CCN(c3nc(=O)c4cc(C(F)(F)F)cc([N+](=O)[O-])c4s3)CC2)O1", "note": "(configuration not stated)", "outcome": "inactive"},
      {"smiles": "C=C1/C(=C\\C=C2/CCC[C@]3(C)[C@@H]([C@H](C)/C=C/[C@H](C)C(C)C)CC[C@@H]23)C[C@@H](O)C[C@@H]1O", "AC50": "18.6 µM (active)"},
      {"smiles": "CCCCCCCCCCCCCC(=O)N[C@H](CO)[C@H](O)c1ccc([N+](=O)[O-])cc1", "AC50": "18.6 µM (active)"},
      {"smiles": "C[C@]12CC[C@H](O)CC1=CCC1C2CC[C@]2(C)C(n3cnc4ccccc43)=CCC12", "note": "(some centres not stated)", "AC50": "20.9 µM (active)"},
      {"smiles": "Cc1ccnc(NS(=O)(=O)c2ccc(NC(=O)Nc3ccc(S(=O)(=O)Nc4nccc(C)n4)cc3)cc2)n1", "outcome": "inactive"},
      {"smiles": "CC(C)(C)COc1ccc(-n2cc(C(=O)O)cn2)cc1C#N", "outcome": "inactive"},
      {"smiles": "Nc1n[nH]c2nnc(-c3c(-c4ccccc4)nn4ccccc34)cc12", "outcome": "inactive"},
      {"smiles": "CCCCCNC(=O)N1CCC(CN(Cc2ccc(Cl)cc2)Cc2ccc([N+](=O)[O-])s2)C1", "note": "(configuration not stated)", "AC50": "29.5 µM (active)"},
      {"smiles": "c1nc2nc(Nc3ccc(N4CCOCC4)cc3)nc(NC3CCCCC3)c2[nH]1", "AC50": "2.09 µM (active)"},
      {"smiles": "CCC(C)CCCCC(=O)N[C@@H](CCN)C(=O)NC(C(=O)N[C@H](CCN)C(=O)N[C@@H]1CCNC(=O)C([C@@H](C)O)NC(=O)[C@@H](CCN)NC(=O)[C@@H](CCN)NC(=O)[C@@H](CC(C)C)NC(=O)[C@H](Cc2ccccc2)NC(=O)[C@H](CCN)NC1=O)[C@@H](C)O", "note": "(some centres not stated)", "outcome": "inactive"},
      {"smiles": "CN(C)CCCNC(=O)c1ccc(-c2cc(O)c3ncccc3c2)cc1", "outcome": "inactive"},
      {"smiles": "COc1ccc(CC2SC(=O)NC2=O)cc1C(=O)NCc1ccc(C(F)(F)F)cc1", "note": "(configuration not stated)", "outcome": "inactive"}
    ]}
  ]
}
